Results taken from the supplement of paper PMC11732987, “Enantioselective OTUD7B fragment discovery through chemoproteomics screening and high-throughput optimisation” (Communications Chemistry, 2025).

Assays:
Test in all cases: log2 ratio of Biotin-Ahx-Ub-VS probe labelling (fragment/DMSO); higher = less target engagement (more negative = stronger competition), active = hit call of the paper (q ≤ 0.05, log2 ratio ≤ -1)
Conditions in all cases: compound concentration: 200 uM; treatment time: 3 h
[1] = target: USP9X (UniProt Q93008)
Summary of the method: (§1)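 HEK293T lysate (495 µg per sample, in Tris/CHAPS/IGEPAL buffer with protease inhibitors) was exposed in triplicate for 3 h to fragment at 200 µM or to vehicle, then to Biotin-Ahx-Ub-VS at 0.5 µM final for 1 h. Labelled DUBs were enriched on NeutrAvidin, digested with LysC and trypsin, and analysed by diaPASEF LC-MS/MS. Spectronaut label-free quantities were normalised to the global median, and values are average log2 ratios of fragment over vehicle from an unpaired t-test. Only proteins with ≥2 unique peptides were used.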

[2] = target: UniProt O00487
Summary of the method: as §1

[3] = target: UniProt O00507
Summary of the method: as §1

[4] = target: UniProt P51784
Summary of the method: as §1

[5] = target: T1, UniProt Q5T2D3
T1 sequence (whole entry): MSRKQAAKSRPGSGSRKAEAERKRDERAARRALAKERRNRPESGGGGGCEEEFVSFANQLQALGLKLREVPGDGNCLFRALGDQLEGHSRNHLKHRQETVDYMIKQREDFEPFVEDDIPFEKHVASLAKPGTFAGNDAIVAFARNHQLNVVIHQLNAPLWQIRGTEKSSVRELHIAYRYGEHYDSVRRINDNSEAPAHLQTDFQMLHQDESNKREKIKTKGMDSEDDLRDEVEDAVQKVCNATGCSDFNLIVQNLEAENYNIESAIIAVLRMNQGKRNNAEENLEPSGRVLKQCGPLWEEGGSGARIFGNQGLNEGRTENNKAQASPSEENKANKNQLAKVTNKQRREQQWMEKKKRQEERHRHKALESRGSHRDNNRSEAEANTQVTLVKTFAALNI
Summary of the method: as §1

[6] = target: T2, UniProt Q8TE49
T2 sequence (whole entry): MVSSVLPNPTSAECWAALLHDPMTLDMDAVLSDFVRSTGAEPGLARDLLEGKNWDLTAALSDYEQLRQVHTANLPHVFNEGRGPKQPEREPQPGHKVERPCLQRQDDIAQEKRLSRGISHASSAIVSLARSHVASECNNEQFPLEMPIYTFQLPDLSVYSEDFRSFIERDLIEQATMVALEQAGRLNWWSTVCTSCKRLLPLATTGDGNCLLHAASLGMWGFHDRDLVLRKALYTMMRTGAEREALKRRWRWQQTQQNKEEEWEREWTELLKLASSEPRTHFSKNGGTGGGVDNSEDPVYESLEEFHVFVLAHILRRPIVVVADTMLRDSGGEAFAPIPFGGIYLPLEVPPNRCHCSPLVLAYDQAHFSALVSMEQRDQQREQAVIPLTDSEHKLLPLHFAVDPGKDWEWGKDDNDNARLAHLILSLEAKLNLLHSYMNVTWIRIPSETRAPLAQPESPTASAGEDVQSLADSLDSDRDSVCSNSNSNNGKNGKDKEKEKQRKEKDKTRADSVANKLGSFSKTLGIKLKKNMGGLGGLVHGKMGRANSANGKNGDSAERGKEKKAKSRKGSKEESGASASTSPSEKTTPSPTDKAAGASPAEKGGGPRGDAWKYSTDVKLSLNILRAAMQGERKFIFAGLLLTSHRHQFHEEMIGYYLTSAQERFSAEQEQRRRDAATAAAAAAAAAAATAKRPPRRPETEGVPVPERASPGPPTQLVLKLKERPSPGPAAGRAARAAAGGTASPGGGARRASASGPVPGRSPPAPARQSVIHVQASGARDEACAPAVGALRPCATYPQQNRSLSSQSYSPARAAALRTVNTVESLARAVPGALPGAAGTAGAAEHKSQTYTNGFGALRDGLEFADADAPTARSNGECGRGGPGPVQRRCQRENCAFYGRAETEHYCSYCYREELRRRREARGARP
Summary of the method: as §1

[7] = target: T3, UniProt Q9P2H5
T3 sequence (whole entry): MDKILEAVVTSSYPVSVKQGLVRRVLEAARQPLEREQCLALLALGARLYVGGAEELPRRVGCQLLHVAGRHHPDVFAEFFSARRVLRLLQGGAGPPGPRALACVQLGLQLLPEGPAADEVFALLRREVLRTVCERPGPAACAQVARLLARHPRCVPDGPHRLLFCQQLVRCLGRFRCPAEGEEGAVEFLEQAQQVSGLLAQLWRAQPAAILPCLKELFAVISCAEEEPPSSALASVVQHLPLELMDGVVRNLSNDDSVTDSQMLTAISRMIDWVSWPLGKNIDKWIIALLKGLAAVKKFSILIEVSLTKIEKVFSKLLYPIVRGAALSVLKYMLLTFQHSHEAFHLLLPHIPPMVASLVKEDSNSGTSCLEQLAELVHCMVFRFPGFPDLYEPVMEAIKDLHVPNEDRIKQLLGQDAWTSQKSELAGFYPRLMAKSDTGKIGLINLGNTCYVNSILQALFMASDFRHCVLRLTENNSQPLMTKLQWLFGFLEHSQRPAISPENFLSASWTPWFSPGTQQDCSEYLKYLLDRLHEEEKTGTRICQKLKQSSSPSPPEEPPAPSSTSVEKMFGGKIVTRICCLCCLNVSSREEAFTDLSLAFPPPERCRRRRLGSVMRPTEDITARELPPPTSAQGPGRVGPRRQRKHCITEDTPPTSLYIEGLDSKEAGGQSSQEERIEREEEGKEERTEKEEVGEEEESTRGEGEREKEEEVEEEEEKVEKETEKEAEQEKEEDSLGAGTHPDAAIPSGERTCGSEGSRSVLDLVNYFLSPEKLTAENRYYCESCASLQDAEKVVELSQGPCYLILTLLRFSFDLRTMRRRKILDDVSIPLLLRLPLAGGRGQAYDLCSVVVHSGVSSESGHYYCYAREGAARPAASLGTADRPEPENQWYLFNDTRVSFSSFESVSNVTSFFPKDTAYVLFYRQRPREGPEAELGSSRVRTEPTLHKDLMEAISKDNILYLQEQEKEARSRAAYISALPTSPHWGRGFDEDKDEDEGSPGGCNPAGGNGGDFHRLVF
Summary of the method: as §1

[8] = target: T4, UniProt Q9UGI0
T4 sequence (whole entry): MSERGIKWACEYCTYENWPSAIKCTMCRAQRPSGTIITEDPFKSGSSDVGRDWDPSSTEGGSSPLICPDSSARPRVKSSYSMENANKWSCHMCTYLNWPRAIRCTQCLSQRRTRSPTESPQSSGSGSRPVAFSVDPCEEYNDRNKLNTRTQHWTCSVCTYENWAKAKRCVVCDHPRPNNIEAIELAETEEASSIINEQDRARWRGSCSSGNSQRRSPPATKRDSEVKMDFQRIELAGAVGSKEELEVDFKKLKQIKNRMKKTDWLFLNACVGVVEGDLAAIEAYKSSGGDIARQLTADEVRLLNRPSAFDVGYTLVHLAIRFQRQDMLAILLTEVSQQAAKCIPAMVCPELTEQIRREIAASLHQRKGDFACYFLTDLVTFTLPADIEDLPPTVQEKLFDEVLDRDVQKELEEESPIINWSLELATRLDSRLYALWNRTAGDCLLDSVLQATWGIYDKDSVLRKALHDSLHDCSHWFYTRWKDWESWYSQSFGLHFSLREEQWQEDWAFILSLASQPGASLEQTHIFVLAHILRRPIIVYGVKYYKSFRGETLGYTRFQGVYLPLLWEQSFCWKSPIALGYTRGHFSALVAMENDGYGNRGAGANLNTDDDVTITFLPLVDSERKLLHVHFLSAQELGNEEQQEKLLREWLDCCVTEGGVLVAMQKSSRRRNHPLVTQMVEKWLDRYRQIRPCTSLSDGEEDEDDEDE
Summary of the method: as §1

[9] = target: T5, YOD1 (UniProt Q5VVQ6)
T5 sequence (whole entry): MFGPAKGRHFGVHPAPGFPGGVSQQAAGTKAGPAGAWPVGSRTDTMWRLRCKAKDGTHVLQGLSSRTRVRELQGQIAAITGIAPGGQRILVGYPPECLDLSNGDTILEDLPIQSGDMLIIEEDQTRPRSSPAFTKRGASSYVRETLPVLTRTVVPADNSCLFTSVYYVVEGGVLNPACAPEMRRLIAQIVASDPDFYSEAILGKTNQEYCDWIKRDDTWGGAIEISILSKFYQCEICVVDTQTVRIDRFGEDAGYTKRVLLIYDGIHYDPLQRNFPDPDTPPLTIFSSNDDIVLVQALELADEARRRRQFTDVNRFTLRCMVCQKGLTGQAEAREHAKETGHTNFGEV
Summary of the method: as §1

Measured: log2 ratio of Biotin-Ahx-Ub-VS probe labelling

Sequence of USP9X (Q93008 whole entry, the tested form may be a part): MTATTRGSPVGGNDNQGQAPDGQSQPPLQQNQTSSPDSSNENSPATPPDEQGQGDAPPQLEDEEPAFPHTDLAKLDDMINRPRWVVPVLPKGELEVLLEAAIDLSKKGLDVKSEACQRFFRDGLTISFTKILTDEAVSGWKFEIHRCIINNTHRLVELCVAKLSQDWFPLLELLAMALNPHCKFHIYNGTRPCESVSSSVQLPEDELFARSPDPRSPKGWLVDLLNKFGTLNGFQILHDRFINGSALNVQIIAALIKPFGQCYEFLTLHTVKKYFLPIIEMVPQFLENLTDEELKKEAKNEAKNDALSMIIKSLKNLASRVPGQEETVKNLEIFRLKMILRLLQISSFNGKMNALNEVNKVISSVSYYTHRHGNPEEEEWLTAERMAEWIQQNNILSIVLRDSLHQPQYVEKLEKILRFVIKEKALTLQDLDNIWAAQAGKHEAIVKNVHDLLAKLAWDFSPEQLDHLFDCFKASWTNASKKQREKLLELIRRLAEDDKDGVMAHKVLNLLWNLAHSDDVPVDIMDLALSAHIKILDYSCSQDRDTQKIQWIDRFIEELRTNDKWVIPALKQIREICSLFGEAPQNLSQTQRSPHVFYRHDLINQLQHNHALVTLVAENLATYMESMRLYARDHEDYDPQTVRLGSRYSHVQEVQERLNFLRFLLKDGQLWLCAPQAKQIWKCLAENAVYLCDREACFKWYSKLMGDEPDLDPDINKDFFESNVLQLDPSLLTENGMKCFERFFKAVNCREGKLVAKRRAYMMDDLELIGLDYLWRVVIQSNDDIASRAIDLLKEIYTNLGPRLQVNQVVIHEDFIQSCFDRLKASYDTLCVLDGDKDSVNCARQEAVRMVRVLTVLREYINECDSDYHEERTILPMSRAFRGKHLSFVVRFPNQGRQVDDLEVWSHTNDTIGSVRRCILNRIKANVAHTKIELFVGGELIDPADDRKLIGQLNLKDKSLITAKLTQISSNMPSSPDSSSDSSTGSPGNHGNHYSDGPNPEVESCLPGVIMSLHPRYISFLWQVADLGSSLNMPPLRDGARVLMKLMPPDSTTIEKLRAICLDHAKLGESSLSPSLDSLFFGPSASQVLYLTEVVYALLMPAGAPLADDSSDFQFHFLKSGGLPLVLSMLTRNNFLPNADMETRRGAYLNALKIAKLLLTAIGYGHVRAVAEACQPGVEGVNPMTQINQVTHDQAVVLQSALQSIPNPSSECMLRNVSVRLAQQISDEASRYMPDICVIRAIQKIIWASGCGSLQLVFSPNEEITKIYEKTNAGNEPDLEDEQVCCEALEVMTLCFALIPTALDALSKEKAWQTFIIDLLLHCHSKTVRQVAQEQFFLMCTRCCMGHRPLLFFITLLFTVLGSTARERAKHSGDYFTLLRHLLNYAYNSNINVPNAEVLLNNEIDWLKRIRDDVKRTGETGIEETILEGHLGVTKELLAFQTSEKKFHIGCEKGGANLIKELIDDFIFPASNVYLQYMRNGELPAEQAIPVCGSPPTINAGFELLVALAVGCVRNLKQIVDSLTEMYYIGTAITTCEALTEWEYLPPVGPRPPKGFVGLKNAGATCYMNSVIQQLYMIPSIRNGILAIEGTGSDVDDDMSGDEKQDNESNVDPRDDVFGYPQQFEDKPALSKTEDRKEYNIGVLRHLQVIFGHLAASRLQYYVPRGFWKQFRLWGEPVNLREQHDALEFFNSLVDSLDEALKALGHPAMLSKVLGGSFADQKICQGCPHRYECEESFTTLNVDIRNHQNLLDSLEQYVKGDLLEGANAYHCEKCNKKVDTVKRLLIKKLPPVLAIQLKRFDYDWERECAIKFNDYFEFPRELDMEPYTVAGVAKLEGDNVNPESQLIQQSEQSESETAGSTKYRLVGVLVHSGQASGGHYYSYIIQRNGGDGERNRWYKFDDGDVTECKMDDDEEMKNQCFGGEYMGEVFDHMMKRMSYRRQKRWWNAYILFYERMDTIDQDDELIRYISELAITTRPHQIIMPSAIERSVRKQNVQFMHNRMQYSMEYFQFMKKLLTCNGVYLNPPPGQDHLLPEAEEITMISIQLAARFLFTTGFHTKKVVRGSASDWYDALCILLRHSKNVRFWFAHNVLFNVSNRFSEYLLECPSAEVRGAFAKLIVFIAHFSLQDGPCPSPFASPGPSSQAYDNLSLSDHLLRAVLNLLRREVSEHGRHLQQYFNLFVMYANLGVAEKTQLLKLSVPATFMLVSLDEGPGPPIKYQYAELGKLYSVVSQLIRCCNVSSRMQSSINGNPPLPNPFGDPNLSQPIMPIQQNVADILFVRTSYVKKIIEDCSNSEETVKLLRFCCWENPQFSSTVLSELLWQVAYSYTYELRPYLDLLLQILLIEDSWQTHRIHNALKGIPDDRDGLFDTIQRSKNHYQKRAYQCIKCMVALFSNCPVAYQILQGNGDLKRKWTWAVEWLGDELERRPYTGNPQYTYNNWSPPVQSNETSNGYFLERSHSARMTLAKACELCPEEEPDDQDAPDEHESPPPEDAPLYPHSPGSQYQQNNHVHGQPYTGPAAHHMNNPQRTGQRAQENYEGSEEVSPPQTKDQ
Sequence of UniProt O00507 (O00507 whole entry): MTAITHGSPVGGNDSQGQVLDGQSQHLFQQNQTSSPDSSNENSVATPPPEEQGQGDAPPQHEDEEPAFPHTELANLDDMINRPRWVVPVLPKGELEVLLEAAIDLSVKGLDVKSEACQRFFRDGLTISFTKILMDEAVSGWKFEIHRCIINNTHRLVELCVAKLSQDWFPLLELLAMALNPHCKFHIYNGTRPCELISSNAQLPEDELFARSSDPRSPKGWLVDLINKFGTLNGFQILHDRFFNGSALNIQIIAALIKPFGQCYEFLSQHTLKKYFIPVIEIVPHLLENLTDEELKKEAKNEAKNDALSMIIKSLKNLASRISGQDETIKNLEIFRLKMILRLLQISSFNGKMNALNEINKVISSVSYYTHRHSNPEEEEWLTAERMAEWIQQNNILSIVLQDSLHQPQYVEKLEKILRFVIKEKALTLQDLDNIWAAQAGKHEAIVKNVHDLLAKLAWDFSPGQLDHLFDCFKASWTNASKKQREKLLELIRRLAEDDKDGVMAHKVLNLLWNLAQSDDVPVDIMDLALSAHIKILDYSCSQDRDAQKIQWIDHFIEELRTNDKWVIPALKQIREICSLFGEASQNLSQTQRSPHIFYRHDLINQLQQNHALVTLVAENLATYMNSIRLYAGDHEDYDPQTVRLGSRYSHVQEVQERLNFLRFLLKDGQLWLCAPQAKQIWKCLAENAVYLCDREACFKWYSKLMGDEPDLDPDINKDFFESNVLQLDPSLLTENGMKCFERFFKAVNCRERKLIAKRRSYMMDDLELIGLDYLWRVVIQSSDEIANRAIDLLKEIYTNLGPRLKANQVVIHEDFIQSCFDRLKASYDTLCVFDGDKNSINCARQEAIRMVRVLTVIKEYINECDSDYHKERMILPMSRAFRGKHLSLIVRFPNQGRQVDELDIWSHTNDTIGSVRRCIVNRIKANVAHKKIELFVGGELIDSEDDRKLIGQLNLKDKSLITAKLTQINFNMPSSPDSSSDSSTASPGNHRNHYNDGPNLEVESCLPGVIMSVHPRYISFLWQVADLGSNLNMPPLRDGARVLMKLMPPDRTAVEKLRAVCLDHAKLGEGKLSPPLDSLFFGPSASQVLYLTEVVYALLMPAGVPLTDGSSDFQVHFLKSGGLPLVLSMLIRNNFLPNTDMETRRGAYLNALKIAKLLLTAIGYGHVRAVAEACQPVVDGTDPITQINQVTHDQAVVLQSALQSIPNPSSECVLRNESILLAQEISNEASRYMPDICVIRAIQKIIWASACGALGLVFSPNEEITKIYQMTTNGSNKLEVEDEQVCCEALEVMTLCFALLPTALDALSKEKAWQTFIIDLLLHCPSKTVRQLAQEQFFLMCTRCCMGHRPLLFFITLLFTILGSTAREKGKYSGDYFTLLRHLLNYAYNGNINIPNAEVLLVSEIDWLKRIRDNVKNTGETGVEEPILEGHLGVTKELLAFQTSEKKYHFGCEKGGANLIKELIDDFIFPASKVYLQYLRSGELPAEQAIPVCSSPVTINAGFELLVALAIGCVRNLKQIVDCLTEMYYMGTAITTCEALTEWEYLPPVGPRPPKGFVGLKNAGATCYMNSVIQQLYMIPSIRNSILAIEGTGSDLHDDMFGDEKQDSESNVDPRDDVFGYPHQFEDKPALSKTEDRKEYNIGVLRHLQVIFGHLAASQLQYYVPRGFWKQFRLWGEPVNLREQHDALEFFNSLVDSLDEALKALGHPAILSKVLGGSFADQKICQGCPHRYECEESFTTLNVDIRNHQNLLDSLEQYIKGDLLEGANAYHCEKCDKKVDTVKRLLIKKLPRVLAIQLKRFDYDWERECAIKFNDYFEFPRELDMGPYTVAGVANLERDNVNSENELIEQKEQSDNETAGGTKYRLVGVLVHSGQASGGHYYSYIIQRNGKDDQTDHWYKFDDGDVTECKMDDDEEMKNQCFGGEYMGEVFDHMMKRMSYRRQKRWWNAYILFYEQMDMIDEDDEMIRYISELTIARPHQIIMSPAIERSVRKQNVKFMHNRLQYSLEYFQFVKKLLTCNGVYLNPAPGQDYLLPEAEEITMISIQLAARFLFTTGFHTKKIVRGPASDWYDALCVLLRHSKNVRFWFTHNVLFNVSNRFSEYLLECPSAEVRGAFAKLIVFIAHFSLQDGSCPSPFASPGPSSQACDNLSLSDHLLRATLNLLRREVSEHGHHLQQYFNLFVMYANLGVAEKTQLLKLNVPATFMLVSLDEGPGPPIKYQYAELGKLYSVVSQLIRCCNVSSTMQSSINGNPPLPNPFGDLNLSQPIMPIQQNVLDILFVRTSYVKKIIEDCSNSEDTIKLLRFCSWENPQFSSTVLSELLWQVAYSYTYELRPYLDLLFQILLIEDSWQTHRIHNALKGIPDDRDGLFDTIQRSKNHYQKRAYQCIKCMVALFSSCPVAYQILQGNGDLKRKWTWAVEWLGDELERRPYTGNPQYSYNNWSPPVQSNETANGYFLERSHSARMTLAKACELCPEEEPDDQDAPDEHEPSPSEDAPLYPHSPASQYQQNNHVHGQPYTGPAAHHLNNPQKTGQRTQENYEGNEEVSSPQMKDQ

COc1ccc(C2CCCN2C(=O)CCl)c(OC)c1 (centres undefined)
inactive: [1] -0.271 | [2] -0.0639 | [3] 0.129 | [4] -0.237 | [5] -0.139 | [6] -0.514 | [7] -0.249 | [8] -0.113 | [9] -0.0199
